# In all, about 5,500 compounds went through this assay and about 2,000 (36%) were called active. Another 18% or so got no clear call; they are omitted. The list shows a part of the results. A number with no mark means an inactive call. Rule as the data show it: active = normalized growth mostly below about 0.91 (no sharp cut-off); inconclusive = no clear call, values can overlap the other calls; inactive = mostly above about 0.92.
# Assay: chemical genetic growth profiling, strain panel (AID 1159580);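 also: tested at 20 µM; growth read once vehicle control cultures reached saturation at 30 °C; 1 = growth at the plate median or of vehicle wells; lower values mean less growth of the strain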
# Settings: S. cerevisiae deletion strains, growth OD
smiles,measurement,setting,value
C[C@@H]1OC(O[C@H]2[C@H](OC(=O)[C@]34CCC(C)(C)CC3C3=CCC5[C@@]6(C)CC[C@H](OC7O[C@@H](C)[C@H](O[C@@H]8OC[C@@H](O)[C@H](O)[C@H]8O)[C@@H](O)[C@H]7O)C(C)(C)C6CC[C@@]5(C)[C@]3(C)CC4O)OC[C@H](O)[C@H]2O)[C@H](O)[C@H](O)[C@H]1O[C@@H]1O[C@H](CO)[C@@H](O)[C@H](O)[C@H]1O (some centres not stated),normalized growth,"locus YBR021W, strain FUR4, active compounds read low",0.963
same,normalized growth,"locus YBR229C, strain ROT2, active compounds read low",0.967
same,normalized growth,"locus YCL029C, strain bik1, active compounds read low",1.01
same,normalized growth,"locus YDL035C, strain GPR1, active compounds read low",0.785 (active)
same,normalized growth,"locus YDL074C, strain BRE1, active compounds read low",0.885
same,normalized growth,"locus YDL101C, strain DUN1, active compounds read low",0.984
same,normalized growth,"locus YDL134C, strain PPH21, active compounds read low",0.883 (active)
same,normalized growth,"locus YDL185W, strain tfp1, active compounds read low",0.974
same,normalized growth,"locus YDL192W, strain arf1, active compounds read low",0.825 (active)
same,normalized growth,"locus YDR101C, strain arx1, active compounds read low",0.985
same,normalized growth,"locus YDR162C, strain NBP2, active compounds read low",0.0581 (active)
same,normalized growth,"locus YDR318W, strain mcm21, active compounds read low",0.917
same,normalized growth,"locus YDR388W, active compounds read low",0.918 (active)
same,normalized growth,"locus YDR502C, strain sam2, active compounds read low",0.936
same,normalized growth,"locus YEL061C, strain CIN8, active compounds read low",0.95
same,normalized growth,"locus YER110C, active compounds read low",0.996
same,normalized growth,"locus YER155C, strain BEM2, active compounds read low",1.12 [resistant] (active)
same,normalized growth,"locus YER167W, strain BCK2, active compounds read low",0.895 (active)
same,normalized growth,"locus YGL078C, strain dbp3, active compounds read low",0.929
same,normalized growth,"locus YGL086W, strain mad1, active compounds read low",0.977
same,normalized growth,"locus YGL248W, strain PDE1, active compounds read low",0.993
same,normalized growth,"locus YGR135W, strain pre9, active compounds read low",0.978
same,normalized growth,"locus YGR252W, strain gcn5, active compounds read low",0.934
same,normalized growth,"locus YHR030C, strain SLT2, active compounds read low",0.323 (active)
same,normalized growth,"locus YHR079C, strain IRE1 (second series), active compounds read low",0.975
same,normalized growth,"locus YHR094C, strain hxt1, active compounds read low",0.982
same,normalized growth,"locus YHR129C, strain ARP1, active compounds read low",0.923
same,normalized growth,"locus YHR200W, strain rpn10, active compounds read low",0.974
same,normalized growth,"locus YIL066C, strain RNR3, active compounds read low",0.912
same,normalized growth,"locus YIL073C, strain SPO22, active compounds read low",0.936
same,normalized growth,"locus YIL125W, strain kgd1, active compounds read low",0.958
same,normalized growth,"locus YIR030C, strain dcg1, active compounds read low",0.969
same,normalized growth,"locus YJL095W, strain BCK1, active compounds read low",0.33 (active)
same,normalized growth,"locus YJL134W, strain LCB3, active compounds read low",1.04
same,normalized growth,"locus YJL168C, strain set2, active compounds read low",1.01
same,normalized growth,"locus YJL187C, strain SWE1 (second series), active compounds read low",0.925
same,normalized growth,"locus YJR043C, strain POL32, active compounds read low",0.858
same,normalized growth,"locus YJR075W, strain HOC1, active compounds read low",0.957
same,normalized growth,"locus YKL009W, strain mrt4, active compounds read low",0.876 (active)
same,normalized growth,"locus YKL068W, active compounds read low",0.949
same,normalized growth,"locus YKL085W, strain MDH1 (second series), active compounds read low",0.904 (active)
same,normalized growth,"locus YKL085W, strain MDH1, active compounds read low",0.904 (active)
same,normalized growth,"locus YKR001C, strain vps1, active compounds read low",0.721 (active)
same,normalized growth,"locus YLR039C, strain RIC1, active compounds read low",0.842
same,normalized growth,"locus YLR058C, strain SHM2, active compounds read low",0.972
same,normalized growth,"locus YLR102C, strain apc9, active compounds read low",0.982
same,normalized growth,"locus YLR262C, strain YPT6, active compounds read low",0.709
same,normalized growth,"locus YLR268W, strain sec22, active compounds read low",0.966
same,normalized growth,"locus YLR330W, strain CHS5, active compounds read low",0.993
same,normalized growth,"locus YLR342W, strain FKS1 (second series), active compounds read low",0.927
same,normalized growth,"locus YLR371W, strain rom2, active compounds read low",0.714 (active)
same,normalized growth,"locus YLR418C, strain cdc73, active compounds read low",0.745 (active)
same,normalized growth,"locus YML016C, strain PPZ1, active compounds read low",1
same,normalized growth,"locus YML032C, strain rad52, active compounds read low",0.824 (active)
same,normalized growth,"locus YML124C, strain tub3, active compounds read low",0.993
same,normalized growth,"locus YMR078C, strain ctf18, active compounds read low",0.987
same,normalized growth,"locus YMR223W, strain ubp8, active compounds read low",0.895 (active)
same,normalized growth,"locus YMR307W, strain GAS1, active compounds read low",0.212 (active)
same,normalized growth,"locus YNL067W, strain RPL9B, active compounds read low",0.983
same,normalized growth,"locus YNL128W, strain TEP1, active compounds read low",0.887
same,normalized growth,"locus YNL153C, strain GIM3, active compounds read low",0.958
same,normalized growth,"locus YNL233W, strain BNI4, active compounds read low",0.997
same,normalized growth,"locus YNL250W, strain rad50, active compounds read low",0.891 (active)
same,normalized growth,"locus YNL271C, strain bni1, active compounds read low",1
same,normalized growth,"locus YNL298W, strain CLA4, active compounds read low",0.838 (active)
same,normalized growth,"locus YNL307C, strain MCK1, active compounds read low",0.991
same,normalized growth,"locus YNR052C, strain pop2, active compounds read low",0.815 (active)
same,normalized growth,"locus YOL012C, strain htz1",2.15 [resistant] (active)
same,normalized growth,"locus YOL147C, strain pex11, active compounds read low",0.986
same,normalized growth,"locus YOR061W, strain CKA2, active compounds read low",0.59 (active)
same,normalized growth,"locus YOR069W, strain VPS5, active compounds read low",1.01
same,normalized growth,"locus YOR136W, strain idh2, active compounds read low",0.951
same,normalized growth,"locus YOR144C, strain elg1, active compounds read low",0.982
same,normalized growth,"locus YOR184W, strain ser1, active compounds read low",0.79 (active)
same,normalized growth,"locus YOR316C, strain cot1, active compounds read low",0.984
same,normalized growth,"locus YPL055C, strain LGE1, active compounds read low",0.841
same,normalized growth,"locus YPL241C, strain CIN2, active compounds read low",0.989
same,normalized growth,"locus YPR119W, strain clb2, active compounds read low",0.988
same,normalized growth,"locus YPR141C, strain kar3, active compounds read low",0.981
same,normalized growth,"locus YPR163C, strain tif3, active compounds read low",0.935
same,normalized growth,"locus YPR167C, strain met16, active compounds read low",0.861 (active)
same,normalized growth,"strain wtn01, active compounds read low",0.955

# Source: PubChem BioAssay AID1159580 (chemical genetic matrix, 2015)
